High-throughput results as filed in PubChem BioAssay.
Beta2AR agonist = human beta-2 adrenergic receptor agonism by FAP; 340,000 compounds, 0.43% hits; response, % (concentration not given with the values); AID 504454; Am2.2-beta2AR cells, FAP receptor internalization, flow cytometry;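 active means response above a set limit, near 3 SD of response in nonfluorescent compounds, cut at about 42% in these data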
Target sequence (P07550 whole entry, looked up): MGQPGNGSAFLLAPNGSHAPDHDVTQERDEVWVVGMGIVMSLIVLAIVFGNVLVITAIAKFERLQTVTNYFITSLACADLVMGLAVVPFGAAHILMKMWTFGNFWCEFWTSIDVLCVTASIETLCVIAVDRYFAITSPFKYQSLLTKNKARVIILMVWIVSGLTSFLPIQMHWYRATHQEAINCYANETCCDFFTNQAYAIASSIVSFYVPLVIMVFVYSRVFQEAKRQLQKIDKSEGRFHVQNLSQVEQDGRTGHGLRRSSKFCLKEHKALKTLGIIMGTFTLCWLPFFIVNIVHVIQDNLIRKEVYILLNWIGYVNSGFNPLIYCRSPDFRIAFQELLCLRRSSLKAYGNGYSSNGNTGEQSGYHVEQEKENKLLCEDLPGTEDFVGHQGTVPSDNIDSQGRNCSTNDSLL
HIF-2a inh = blocks HIF-2a reporter activity; 786-0 RCC cells HIF-2a reporter, luciferase luminescence, overnight; inhibition, % at 18.8 µM; 360,000 compounds, 0.72% hits; AID 624352;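 active means inhibition of the luminescence signal of 40% or more relative to plate controls, in a single-dose primary screen at 18.75 µM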
KKLEB cytotox = reduces viability of KKLEB cystic fibrosis airway cells | 360,000 compounds, 0.36% hits | activity change (cytotoxicity), % at 5 µM | KKLEB CF airway cells viability, ATPlite luminescence, overnight; hits give low values; cells stimulated with P. aeruginosa culture filtrate;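 active means corrected activity change at or below -50% at 5 µM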
Peg3 prom inh = reduces Peg3 promoter-driven luciferase expression in HeLa | inhibition, % at 20 µM | 360,000 compounds, 1.7% hits | HeLa PEG-Prom luciferase reporter, luminescence, overnight;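 active means inhibition of at least 50% at 20 µM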
MITF TRPM1 inh = MITF TRPM1 promoter inhibition in SK-MEL-5 cells. SK-MEL-5 TRPM1 promoter luciferase, 24 h. inhibition, % at 12.5 µM. 330,000 compounds, 0.83% hits. AID 488899;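 active means mean inhibition across replicates of 60% or more, whatever share of single replicates reaches that level; inconclusive means some that reach 60%, reason not given; inactive means mean inhibition across replicates below 60%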
CF NFkB block = cystic fibrosis NF-kB activation inhibition; KKLEB NF-kB-GFP reporter, PAF-induced, GFP fluorescence overnight; inhibition, % at 5 µM; 360,000 compounds, 0.86% hits; AID 588850;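 active means at least 50% inhibition at 5 µM, scaled per plate between neutral and stimulator controls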;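 further: PAF is a Pseudomonas aeruginosa culture filtrate used as stimulus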
A number is an active result; i = inactive; ? = inconclusive; nt = no result given. Sampled rows, rich in hits. Any-hit rate of the full collection: about 2.8%.

SMILES	Beta2AR agonist	HIF-2a inh	KKLEB cytotox	Peg3 prom inh	MITF TRPM1 inh	CF NFkB block
C=CCN1C(=O)/C(=C/c2cccs2)C(=O)NC1=S	i	43	i	51	i	i
O=c1[nH]c(=O)n(-c2cccc(F)c2)c(O)c1/C=C1\C=Nc2ccccc21	44	i	i	i	i	i
CC1=C(N2CC2)C(=O)C(CO)=C(N2CC2)C1=O	i	89	-104	100	106	97
CN(CCc1ccccc1)Cc1c[nH]c2ccccc12	i	i	i	69	i	i
O=[N+]([O-])/C=C/c1c(Cl)cccc1Cl	i	i	i	92	111	57
CCOP(=O)(CCP(=O)(OCC)OCC)OCC.C[CH2][Sn]([Cl])([Cl])[CH2]C	i	i	i	i	85	53
COC1C(C)OC(OC2CC(C)(O)Cc3cc4c(c(O)c32)C(=O)c2c(O)cc3c(c2C4=O)OC2OC3(C)C(O)C(N(C)C)C2O)C(OC)C1(C)OC (configuration not stated)	i	i	i	i	64	i
CCN1CCN(C(=O)Cc2coc3ccc4ccccc4c23)CC1	i	i	i	i	i	i
Cc1cc(C)cc(N2C(=O)NC(=O)/C(=C\c3cccn3-c3ccccc3)C2=O)c1	i	43	i	75	66	i
CCOP(=O)(OCC)OCC	i	i	i	i	i	i
CCOc1cc(C=O)ccc1O	i	i	i	i	nt	i
NC(Cc1ccccc1)c1csc(Nc2ccccn2)n1 (configuration not stated)	nt	i	i	i	nt	i
CCCCCSc1cc(OC)c(CCNC)cc1OC	i	i	i	i	i	i
O=c1c2ccccc2nc(-c2cccs2)n1-c1ccccc1	i	i	i	i	i	i
CCOC(=O)C1=C(NC(=S)NC(=O)c2ccccc2)c2ccccc2CC12CCCC2	i	i	i	50	i	i
CCN(CC)Cc1c[nH]c2ccccc12	i	i	i	i	i	i
CCOC(=O)Cn1cc([N+](=O)[O-])nc1[N+](=O)[O-]	i	i	i	i	65	i
Cc1nc2c(-c3ccccc3)c(C)nn2c(C)c1CCC(=O)N1CCC2(CC1)OCCO2	i	i	i	i	i	i
Cc1cccc(C)c1-n1nnnc1C(CCc1ccccc1)N1CCC(n2c(=O)[nH]c3ccccc32)CC1 (configuration not stated)	nt	i	i	98	nt	i
N#CC(C#N)=NNc1ccc(-n2ccc(C(F)(F)F)n2)cc1	i	i	i	i	i	79
CCC1(c2ccc(C)cc2)C(=O)NC(=S)NC1=O	nt	i	i	i	nt	i
CN1C(=O)/C(=C/c2cccn2-c2ccc3ccccc3c2)C(=O)NC1=S	47	i	i	92	?	i
Cc1nn(CC(C)C)c(Cl)c1C(=O)NC1CCCC1	nt	i	i	i	nt	i
FC(F)(F)c1ccc(-c2ccc3c(c2)CNCc2cnnn2-3)cc1	nt	i	i	i	nt	i
CCOC(=O)C(NC(=O)C(Cc1ccc(N(CCCl)CCCl)cc1)NC(C)=O)C(C)C (configuration not stated)	i	i	i	i	i	i
SMILES	Beta2AR agonist	HIF-2a inh	KKLEB cytotox	Peg3 prom inh	MITF TRPM1 inh	CF NFkB block
NC(Cc1ccc(Cl)cc1)c1csc(Nc2ccccn2)n1 (configuration not stated)	nt	i	i	73	nt	i
N=C1c2ccccc2CN1NC(=O)c1ccc(Br)cc1	i	i	i	i	i	i
C[C@@H]1CN([C@H](C)CO)C(=O)CCCn2nncc2CO[C@H]1CN(C)C(=O)Oc1ccc2ccccc2c1	nt	i	i	i	nt	i
CCCc1cc(=O)oc2cc(OCC(=O)N3CCC(C(=O)O)(c4ccccc4)CC3)ccc12	i	i	i	i	i	i
C[N+](C)(N)CCOC(=O)C(O)(c1ccccc1)C1CCCCC1 (configuration not stated)	98	i	i	i	i	i
Cc1ccc2c(c1)C(c1ccccc1)=NCC(=O)N2	i	i	i	i	i	i
CCOC(=O)[C@]12Cc3ccccc3[C@H]1N(C)C(=O)c1cc(OC)ccc12	nt	i	nt	nt	nt	nt
CSCCC(c1nnnn1-c1ccc2c(c1)OCCO2)N1CCC2(CC1)C(=O)NCN2c1ccccc1 (configuration not stated)	nt	i	i	i	nt	i
CCN(CC)CCCNC(=O)c1c(O)c2ccccc2n(Cc2ccccc2)c1=O	i	i	i	54	i	i
CC/C(=C(\c1ccccc1)c1ccc(OCCN(C)C)cc1)c1ccccc1	i	i	i	71	i	i
O=C(c1ccc(Cl)cc1)C1CCCN(C2CCSCC2)C1 (configuration not stated)	i	i	i	i	i	i
O=C(O)c1ccc(-n2c(O)c(/C=C3\C=Nc4ccccc43)c(=O)[nH]c2=O)cc1	i	i	i	i	i	i
O=C1NCN(c2ccccc2)C12CCN(C(c1ccccc1OC(F)(F)F)c1nnnn1-c1ccc3c(c1)OCCO3)CC2 (configuration not stated)	nt	i	i	i	nt	i
CCCCn1nnnc1C(C1CC1)N1CCC(n2c(=O)[nH]c3ccccc32)CC1 (configuration not stated)	nt	i	i	i	nt	i
Cc1ccc(S(=O)(=O)N2Cc3cc(-c4ccccc4)ccc3-n3nncc3C2)cc1	nt	i	i	i	nt	i
O=c1[nH]c2ccccc2n1C1CCN(C(c2ccnc3ccccc23)c2nnnn2-c2ccc3c(c2)OCCO3)CC1 (configuration not stated)	nt	i	-70	62	nt	77
O=c1[nH]c2ccccc2n1C1CCN(C(CCc2ccccc2)c2nnnn2-c2ccc3c(c2)OCCO3)CC1 (configuration not stated)	nt	i	-90	90	nt	60
O=c1[nH]c(=O)n(-c2ccccc2)c(O)c1/C=C1/C(c2ccccc2)=Nc2ccccc21	i	i	i	i	i	60
CCC(c1nnnn1Cc1ccccc1)N1CCC(n2c(=O)[nH]c3ccccc32)CC1 (configuration not stated)	nt	i	-71	75	nt	99
Cc1cc(C)n(-c2ccc(NN=C(C#N)C#N)cc2)n1	i	i	i	i	i	76
CCCCCn1c(=O)c(C(=O)Nc2nc3ccccc3[nH]2)c(O)c2ccccc21	i	i	-52	i	i	i
Cc1ccc(S(=O)(=O)N2CC2(C)CCl)cc1 (configuration not stated)	i	i	i	i	i	i
Cc1cccc(Cn2cc(C=O)c3ccccc32)c1	i	i	i	69	i	i
CCOC(=O)[C@]12Cc3cc(C)ccc3[C@H]1N(C1CCCCC1)C(=O)c1cc(OC)ccc12	nt	85	nt	nt	nt	nt
O=P(O)(Oc1ccccc1)c1ccccc1	i	i	i	i	i	i
